# Shown are actives, neighbours in structure and some others; about 12% of the full set was active somewhere.
# HP1b binding inh – inhibitors of HP1-beta chromodomain binding to methylated histone tails. AlphaScreen HP1-beta / biotin-H3K9me3 peptide binding. Potency, µM (series often up to 114 µM), without a hit: at the highest dose activity change, negative = inhibition, most hits filed as inhibitors. hit rate 0.56% among 390,000. AID 540317; note: nearly all actives have a fitted effect of over 70% in size
#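 AlphaScreen: HP1-beta (50 nM) preformed 30 min with biotin-H3(1-18)K9me3 peptide (50 nM) in PBS pH 7.4, 0.01% Tween-20. Compound added for 30 min at RT, then streptavidin donor/nickel chelate acceptor beads (10 ug/mL) for 30 min.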
# TDP1 inh – TDP1 (human) enzyme inhibition; Q9NUW8; recombinant TDP1, AlphaScreen DNA substrate cleavage; Potency, µM (top dose mostly 130 µM), inactives show at the highest dose activity change, negative = inhibition, actives largely listed as inhibitors; hit rate 0.28% among 350,000; note: % is set by controls: 0 for no effect and ±100 for the full control effect; nearly all actives have a fitted effect of over 40% in size
#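 Tdp1 1 nM final; 15 min RT w/ cpd; substrate 15 nM, 5 min; beads 10 ug/ml, 10 min; AlphaScreen read. Neg ctrl: no enzyme.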
# JMJD2A Tudor – inhibitors of human JMJD2A Tudor domain; AID 504339; Potency, µM (top dose mostly 114 µM), for inactives: at the highest dose activity change, negative = inhibition, actives largely listed as inhibitors; O75164; AlphaScreen JMJD2A-Tudor / H3K4me3 peptide binding; hit rate 4.4% among 390,000; note: % is set by controls: 0 for no effect and ±100 for the full control effect; nearly all actives have a fitted effect of over 50% in size
# BAZ2B inh – blocks human BAZ2B | Q9UIF8 | AlphaScreen BAZ2B-H3K14Ac peptide displacement | Potency, µM (titrated, usually from 114 µM), without a hit: at the highest dose activity change, negative = inhibition, actives largely listed as inhibitors | hit rate 4.4% among 360,000 | AID 504333; note: % is set by controls: 0 for no effect and ±100 for the full control effect; nearly all actives have a fitted effect of over 60% in size
#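 Multi-concentration screen (max 110 uM) measuring displacement of acetylated histone H3 peptide from BAZ2B by AlphaScreen, using 50 nM protein, 50 nM peptide and 10 ug/mL streptavidin donor plus Ni-chelate acceptor beads.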
# G9a inh – G9a (human) methyltransferase inhibition; Q96KQ7; G9a H3K9 monomethylation, AlphaScreen, 2 h; Potency, µM (highest dose often 102 µM), inactives show top-dose activity, negative = inhibition, usual class: inhibitors; hit rate 8.8% among 350,000; AID 504332; note: % is set by controls: 0 for no effect and ±100 for the full control effect; nearly all actives have a fitted effect of over 75% in size
#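 Readings reflect AlphaScreen signal from monomethyl-H3K9 antibody detection. HMT at 20 nM; substrate b-H3K9 500 nM; cofactor SAM 20 uM; 2 h RT reaction; compounds tested as titrations in qHTS with 15 min preincubation.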
# Sfp inh – Sfp phosphopantetheinyl transferase inhibition. hit rate 3.5% among 310,000. Potency, µM, without a hit: largest response in the series, negative = inhibition, actives largely listed as inhibitors. AID 1490. Biochemical Sfp PPTase activity, qHTS;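 note: the enzyme is Sfp with the accession as filed and its product quenches rhodamine fluorescence; 0% = enzyme reaction without inhibitor and -100% = no enzyme wells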
#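 After 15 min at room temperature with compound, 15 nM Sfp received 5 uM rhodamine-CoA plus 12.5 uM BHQ-2-ybbR (50 mM Hepes pH 7.6, 10 mM MgCl2). Rate came from the fluorescence difference over 30 min, ex 525/em 598 nm.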
# * marks the source's active call; other numbers are inactive results; ? = inconclusive; nt = not tested or not shown; [ ] = remark or other dose. Calls come from the whole dose curve; as a rule, active = well fitted curve in the direction sought with a large enough effect; inconclusive = small, poorly fitted or top-dose-only effect, or another doubt; inactive = no such curve, though single readings can be large; an effect the other way counts as inactive or inconclusive. Potency is the fitted concentration of half-maximal effect.
SMILES,HP1b binding inh,TDP1 inh,JMJD2A Tudor,BAZ2B inh,G9a inh,Sfp inh
c1ccc(CCCCN2C(Nc3ccccc3)=NC[C@@H]2Cc2ccccc2)cc1,24%,-4%,-34%,1%,23%[2.33 µM],nt
COc1ccccc1Nc1ccc(Nc2ccccc2OC)nn1,-17%,3%,?,-34%,50µM*,11%
NC(C(=O)O)c1nn[nH]n1 (stereo not given),-15%,-4%,10µM*,nt,nt,-7%
CCS(=O)(=O)c1ncc(Cl)c(C(=O)N2CCN(c3cccc(Cl)c3)CC2)n1,8%,4%,-31%,-11%,13µM*,nt
COc1ccc(Cc2nn3c(-c4cc(OC)c(OC)c(OC)c4)nnc3s2)cc1,?,5%,79µM*,-7%,?,-58%
CCOCC(=O)Nc1nc2ccc(OCC)cc2s1,19%,-11%,-15%,0%,-25%[12.7 µM],11%
COCCNC(=O)C(=O)NNS(=O)(=O)c1ccc2ccccc2c1,-15%,0%,?,-16%,40µM*,-6%
O=C(NCCN1CCCC1)c1ccc(Cl)cc1Cl,51%,2%,-7%,4%,-23%,3%
O=C1S/C(=C\c2ccc(N3CCOCC3)o2)C(=O)N1Cc1c(F)cccc1Cl,22%,2%,?,-36%,?,2.8µM*
COc1cc(C2C(C#N)=C(N)Oc3cc(O)ccc32)cc(OC)c1OC (stereo not given),3%,3%,-16%,1%,14%,2%
O=C(c1ccc(Cn2ccc([N+](=O)[O-])n2)cc1)N1CCN(Cc2ccccc2)CC1,5%,4%,-24%,-13%,nt,4%
O=c1[nH]c(S)nc2sc3c(c12)CCCC3,0%,2%,25µM*,?,1µM*,45µM*
COc1cc(N=c2ssnc2Cl)cc(OC)c1,-80%,-2%,28µM*,45µM*,?,1.8µM*
COc1ccccc1-n1c(SCC(=O)NC2CCS(=O)(=O)C2)nc2cc([N+](=O)[O-])ccc21 (stereo not given),0%,3%,-17%,-2%,19%[59 µM],11%
O=C(Cc1cccs1)Nc1ccccn1,29%,-3%,-14%,?,?,5%
Cn1cc(Cl)c(C(=O)Nc2nccs2)n1,-11%,nt,-14%,-21%,-4%,6%
Nc1cccnc1Sc1ccc(Cl)cc1,30%,5%,-28%,-4%,49%[12.7 µM],5%
c1ccc(-c2ncc3ccccn23)cc1,-4%,9%,-28%,-37%,79µM*,16µM*
COc1cc(N/N=C/c2ccccc2O)ncn1,9%,7%,45µM*,28µM*,22%,2%
CN1CCC(N(C)C(=S)NC(=O)c2cc(-c3cccc(Br)c3)nc3ccccc23)CC1,-11%,0%,13µM*,?,?,-19%
COc1cc(C(=O)NCC(=O)OCC(=O)c2cccc3ccccc23)cc(OC)c1OC,7%,5%,-4%,-24%,71µM*,17%
Cc1ccc([N+](=O)[O-])cc1NC(=S)NC(=O)CC(C)(C)C,-8%,-4%,-35%,-12%,-37%,4%
O=[N+]([O-])c1cc([N+](=O)[O-])c(Oc2cc(F)cc(F)c2)cc1NN1CCCCC1,6%,1%,?,-1%,16%[2.33 µM],nt
CCOC(=O)C1CCN(c2nc(N)c3c(N)nc(SCC(=O)O)cc3c2C#N)CC1,18µM*,28µM*,-15%[11.4 µM],40µM*,8.9µM*,6.3µM*
Cc1cccc(C(=O)Oc2c(Br)cc(Br)cc2/C=N/NC(=O)c2ccncc2)c1,-6%,nt,-21%[57.1 µM],-9%,23%,10%
SMILES,HP1b binding inh,TDP1 inh,JMJD2A Tudor,BAZ2B inh,G9a inh,Sfp inh
COc1cccc2c(=O)c3cccc(N)c3[nH]c12,19%,4%,6%,?,25µM*,22µM*
COc1ccc(OCC(=O)NNC(=O)c2ccc3c(=O)n4c(nc3c2)CCC4)cc1,23%,-1%,-12%,-19%,18%,10%
CCOC(=O)C1=C(C)NC(SCC(=O)OC)=C(C#N)C1c1ccc(C(=O)OC)cc1 (stereo not given),42%,0%,-11%,-16%,?,56µM*
Cc1ccccc1S(=O)(=O)Cc1ccc(C(=O)N2CCN(c3ncccn3)CC2)o1,35%,-2%,-10%,-31%,-40%[12.7 µM],0%
CCCCc1cc(=O)oc2c(C)c(OCc3nn[nH]n3)ccc12,16%,4%,-20%,-17%,50µM*,-13%
CCCCCNCc1cccn1C,6%,5%,-30%,-37%,8%[59 µM],10%
COc1cc(C2Nc3ccccc3C(=O)N2Cc2ccccc2)ccc1OCc1ccc(NC(C)=O)cc1 (stereo not given),nt,0%,-22%,nt,nt,nt
O=C(NC(=S)NNC(=O)c1ccccc1O)c1cccs1,-27%,nt,45µM*,?,-16%,18%
Oc1ccc(/C=N/Nc2ccnc3cc(Cl)ccc23)c(O)c1O,-37%[57 µM],12%,?,45µM*,22µM*,45µM*
